Most compounds without a hit are left out; they make up all but 21% or so of the library.
Pf growth 48h: P. falciparum growth inhibition at 48 hours (one generation) | AID 504832 | Potency, µM (series often up to 28.7 µM), most hits filed as inhibitors | 310,000 tested, 5.9% active | P. falciparum luciferase growth in erythrocytes, 48 h
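A one-generation exposure of luciferase-tagged malaria parasites in RPMI 1640/Albumax erythrocyte culture, 37 C and 5% CO2. Inhibition is inferred from decreased luminescence after adding detection reagent.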
Shiga toxin inh: blocks Shiga toxin action in Vero cells | Vero cells, Shiga toxin protein synthesis inhibition reporter | inhibition, % at 38.7 µM | 290,000 tested, 9.2% active | AID 2315; in the data active = inhibition mostly above about 28%, no sharp cut-off; inactive = mostly below about 43%
CHX counter: counter-screen hit for Shiga toxin inhibitors, cycloheximide; cell reporter, cycloheximide protein synthesis inhibition counterscreen; max response, %; 300,000 tested, 12% active; AID 2314; in the data active = max response mostly above about 13%, no sharp cut-off; inactive = mostly below about 14%; also: read at 38.3 µM for the half of the compounds with a filed dose
Pf growth 96h: P. falciparum growth inhibition at 96 hour, primary screen for plastid delayed-death inhibitors | P. falciparum luciferase reporter growth, 96 h | Potency, µM (series often up to 28.7 µM), hits mostly inhibitors | 320,000 tested, 6.9% active
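Parasite growth measured via integrated firefly luciferase reporter in P. falciparum. Infected erythrocytes at 2% hematocrit, 0.05% parasitemia final were treated 96 hours at 37 C under 5% CO2, and luminescence was read.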
HCV inh: blocks hepatitis C virus. 340,000 tested, 3.4% active. Huh7.5.1 HCVcc-Cre infection, luciferase reporter, 44 h. Potency, µM (highest dose often 41.8 µM), most hits filed as inhibitors
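Cells (1,000/well) were plated 4 h before compound, then infected with HCVcc-Cre virus (~0.5 moi). After 44 h further culture, infection was read as luciferase luminescence following a 15 min substrate incubation at room temperature.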
AMA1 RON2 block: AMA1-RON2 (P. falciparum) interaction inhibition | AlphaScreen AMA1-biotinylated RON2 peptide binding | Potency, µM (highest dose often 58.2 µM), actives largely listed as inhibitors | AID 720542 | 360,000 tested, 0.2% active; also: nearly all actives have a fitted effect of over 45% in size
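AMA1 (3D7) with his tag at 25 nM final met compounds first, then biotinylated RON2 peptide at 25 nM; detection used donor plus acceptor beads, 10 µg/mL apiece, read by AlphaScreen after 30 min at room temperature.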
Each line names hits and unclear results; the compound was inactive in the other large screens. Unless noted, calls follow the shape of the dose curve; as a rule, active = well fitted curve in the direction sought with a large enough effect; inconclusive = small, poorly fitted or top-dose-only effect, or another doubt; inactive = no such curve, though single readings can be large; an effect the other way counts as inactive or inconclusive.

CC[C@H](C)[C@H]1CNC(=O)C(=O)N1CC1CCN(CCc2ccccc2)CC1	none (no result: Pf growth 48h, Shiga toxin inh, CHX counter, Pf growth 96h)
Cc1cc(C)c2c3c(sc2n1)C1(CCSCC1)C(C#N)=C(N)O3	Shiga toxin inh 28.8, HCV inh inconclusive (no result: Pf growth 96h)
Cc1ccc(S(=O)(=O)N(C)C[C@H]2Oc3ncc(Br)cc3C(=O)N([C@H](C)CO)C[C@@H]2C)cc1	none (no result: Pf growth 48h, Shiga toxin inh, CHX counter, Pf growth 96h, HCV inh)
CC(C)(CC(=O)O)CC(=O)N1CCN(c2nc3ccc(Cl)cc3s2)CC1	none
CCN(CC)S(=O)(=O)c1ccc2c(c1)c(=O)c(C(=O)NCCc1ccccc1)cn2C	Pf growth 48h inconclusive
Cc1ccc(S(=O)(=O)c2c(C)cc(C)[nH]c2=O)cc1	none
COc1ccc(N(CCN2C(=O)c3ccccc3C2=O)C(=O)c2cccc([N+](=O)[O-])c2)cc1	none
COc1ccc(NC(=O)c2ccc(-c3ccccc3)cc2)cc1NS(=O)(=O)c1ccc(F)cc1	Pf growth 48h inconclusive, Pf growth 96h inconclusive, HCV inh 4µM
Clc1ccccc1CSc1ncccn1	none (no result: Pf growth 96h)
COc1cccc(C(=O)Nc2nnc(SCC(=O)NC3CC3)s2)c1	none
CC1CCN(C(=O)c2cc3nc(-c4ccccc4)cc(-c4ccccc4)n3n2)CC1	Pf growth 96h 6.6µM, HCV inh inconclusive (no result: Pf growth 48h)
COc1ccc(C(OCC(O)CNCCc2ccc(S(N)(=O)=O)cc2)c2ccc(OC)cc2)cc1 (stereo unspecified)	Pf growth 96h 12µM, HCV inh inconclusive (no result: Pf growth 48h)
CN(C)CCC#CC(O)(c1ccccc1)c1ccccc1	Pf growth 48h 11.7µM, Pf growth 96h inconclusive
O=C(N=C1c2ccccc2CN1c1cccc(Cl)c1)c1cccnc1	Shiga toxin inh 26.3, CHX counter 33.5
CC1=C(C(=O)Nc2cccnc2)C(c2cccnc2)n2nc(-c3cccs3)nc2N1 (stereo unspecified)	Pf growth 96h 9.28µM
O=C(NCCCN1CCCC1=O)C1CCC(CNS(=O)(=O)c2ccc(Cl)cc2)CC1 (stereo unspecified)	Pf growth 96h 12µM
O=C1c2ccccc2C(=O)N1CCCc1nc(-c2cccnc2)no1	none
O=c1c(O[C@@H]2O[C@H](CO)[C@H](O)[C@H](O)[C@H]2O)c(-c2ccc(O)c(O)c2)oc2cc(O)cc(O)c12	none (no result: Pf growth 48h, Pf growth 96h, HCV inh, AMA1 RON2 block)
COc1ccc(S(=O)(=O)N2c3ccccc3OCC2c2ccccc2)cc1 (stereo unspecified)	Pf growth 48h 13µM, Pf growth 96h inconclusive, HCV inh inconclusive
COc1cc(CN2CCC(CO)(Cc3cccc(C(F)(F)F)c3)CC2)ccc1F	Pf growth 48h 6.57µM, Pf growth 96h 4.15µM, HCV inh inconclusive
O=C(Nc1ccc(NC(=O)C2CCCCC2)cn1)c1ccco1	CHX counter 39.3
CCS(=O)(=O)Nc1c(C(=O)O)[nH]c2ccccc12	Pf growth 96h 12µM
O=C(CSc1nc2cc(Cl)ccc2s1)c1ccco1	CHX counter 20, Pf growth 96h 10µM
CCCC1=Nc2cc(C(=O)NCCCOCC)ccc2Sc2ccccc21	Pf growth 48h inconclusive, Pf growth 96h 13µM, HCV inh inconclusive
CC(C)(C)C(=O)/C(=C\c1cccc([N+](=O)[O-])c1)n1cncn1	Pf growth 48h 13µM, HCV inh 2.5µM
CCCOc1ccc(CC(=O)N/N=C\c2ccc(F)cc2)cc1	none
CCc1[nH]nc(C(=O)N/N=C/c2ccncc2)c1C	Shiga toxin inh 50, CHX counter 24
CCC(=NCc1ccccc1)C1=C(O)C(C(=O)OC)C(C)(C)CC1=O (stereo unspecified)	Pf growth 96h 12µM
Cc1cc(OCC(=O)N[C@@H](Cc2ccccc2)C(=O)O)c2c3c(c(=O)oc2c1)CCC3	none
O=C(c1cc2ccccn2n1)N1CCCC1	none (no result: Pf growth 48h, HCV inh, AMA1 RON2 block)

Assay outcomes deposited in PubChem by National Center for Advancing Translational Sciences (NCATS).
